Measurements taken from PubChem BioAssay (Tox21).
Where “and” joins values, the source holds several entries; their conditions need not be identical. Equal entries are not always repeated. Results filed as inconclusive are left out. Entries that show only a call come without a potency. Calls of active or inactive are those of the source. Unless noted, the call rests on the fitted dose curve.

Legend:
[1] = Nuclear factor erythroid 2-related factor 2/antioxidant responsive element (Nrf2/ARE) small molecule agonists: luciferase reporter gene qHTS assay in human keratinocytes (AID 1919969); further: nearly all actives have a fitted effect of over 35% in size; further: potency means the concentration at half of the fitted maximal effect
[2] = target: Gonadotropin-releasing hormone receptor (Homo sapiens) (UniProt P30968); assay: Human gonadotropin-releasing hormone receptor (GnRHR) small molecule agonists, calcium flux assay in GnRHR-HEK293 cells (AID 1920063); further: nearly all actives have a fitted effect of over 35% in size
Summary of the method: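 Agonist activity was measured as intracellular calcium flux in HEK293 cells engineered to stably express human GnRHR. After dye loading for 1 hour at 37 C, compounds in DMSO were added and fluorescence was followed for 3 minutes.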

[3] = target: KiSS-1 receptor (Homo sapiens) (UniProt Q969F8); assay: Human kisspeptin (KISS1R) small molecule agonists, calcium flux assay in KISS1R-HEK293 cells (AID 1920064; active means well fitted activation curve with a large enough effect in the repeat runs)
Summary of the method: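 Agonist activity is monitored as intracellular calcium rise in engineered HEK293 cells carrying human KISS1R. Cells are dye-loaded for 1 h at 37 C before compound addition, and fluorescence is recorded for 3 min.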

[4] = G protein-coupled receptor (GPCR) small molecule agonists, calcium flux assay: HEK293 wild type cell line counter screen (AID 1920065)
Summary of the method: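 Seed cells, incubate 18 h (37 C, 5% CO2); add calcium dye, 1 h at 37 C; pin-transfer compounds, ATP control or DMSO; read fluorescence 480/540 nm each second for 3 min.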

[5] = p53 small molecule agonists, cell-based qHTS assay with human liver microsomes: qHTS cell viability counter screen (AID 1963579); further: nearly all actives have a fitted effect of over 45% in size
Summary of the method: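 p53RE-bla cells (4,000/well) were pre-incubated 5 h at 37 C, then given compounds in DMSO plus human liver microsomes (0.5 mg/mL final) and NADPH (0.5 mg/mL final) for 16 h at 37 C. Viability was read by CellTiter-Glo luminescence.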

[6] = p53 small molecule agonists, cell-based qHTS assay with rat liver microsomes: qHTS cell viability counter screen (AID 1963580); further: nearly all actives have a fitted effect of over 45% in size
Summary of the method: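 Rat liver microsome (0.5 mg/mL final) and NADPH (0.5 mg/mL final) co-incubation with compounds for 16 h at 37 C on HCT-116 p53RE-bla cells; cytotoxicity taken from intracellular ATP luminescence.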

[7] = p53 small molecule agonists, cell-based qHTS assay: qHTS cell viability counter screen (AID 1963581); further: nearly all actives have a fitted effect of over 45% in size
Summary of the method: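 Viability was counter-screened in parallel with the p53 agonist reporter by measuring intracellular ATP luminescence in the same HCT-116 p53RE-bla wells after 16 h compound treatment at 37 C.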

[8] = target: 5-hydroxytryptamine receptor 2A (Homo sapiens) (UniProt P28223); assay: 5-hydroxytryptamine receptor 2A (HTR2A) small molecule antagonists, cell-based qHTS assay (AID 1963586); further: nearly all actives have a fitted effect of over 45% in size
Summary of the method: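 CHO cells stably expressing human HTR2A were plated for 18 h at 37 C, then loaded with calcium dye for 1 h. Compounds were preincubated 5 min at room temperature before DOI (4 nM solution) was added. Kinetic fluorescence was read for 3 min.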

[9] = target: 5-hydroxytryptamine receptor 2A (Homo sapiens) (UniProt P28223); assay: 5-hydroxytryptamine receptor 2A (HTR2A) small molecule agonists, cell-based qHTS assay (AID 1963587); further: nearly all actives have a fitted effect of over 30% in size
Summary of the method: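 Kinetic calcium-flux fluorescence (2 min, 1 sec intervals) after compound addition in agonist mode. HTR2A-CHO cells were cultured 18 h, then dye-loaded 1 h at 37 C.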

[10] = target: Muscarinic acetylcholine receptor M1 (Homo sapiens) (UniProt P11229); assay: Cholinergic receptor muscarinic 1 (CHRM1) small molecule antagonists, cell-based qHTS assay (AID 1963588); further: nearly all actives have a fitted effect of over 40% in size; further: potency means the concentration at half of the fitted maximal effect
Summary of the method: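 Compounds were tested at 15 concentrations in three independent runs. Dye-loaded CHRM1-CHO cells were exposed 5 min at room temperature before stimulation by acetylcholine added at 50nM. Intracellular calcium was read kinetically on FDSS for 3 min.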

[11] = target: Muscarinic acetylcholine receptor M1 (Homo sapiens) (UniProt P11229); assay: Cholinergic receptor muscarinic 1 (CHRM1) small molecule agonists, cell-based qHTS assay (AID 1963589); further: nearly all actives have a fitted effect of over 35% in size
Summary of the method: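 Cells were plated and incubated 18 h at 37 C/5% CO2, loaded with calcium dye for 1 h at 37 C, then treated with compounds in DMSO. Fluorescence was recorded kinetically at 1 sec intervals.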

[12] = cAMP Responsive Elements (CRE) small molecule agonists, cell-based qHTS assay (AID 1963590)
Summary of the method: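 Cells carrying a CRE-driven beta-lactamase reporter (HEK 293T) are seeded, incubated overnight (18 h), and treated with test compounds for 3 h at 37 C; reporter activity is then detected with a FRET substrate after 2 h at room temperature.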

[13] = cAMP Responsive Elements (CRE) small molecule antagonists, cell-based qHTS assay (AID 1963591; active means well fitted inhibition curve with a large enough effect in the signal ratio in the repeat runs, not every such curve was filed as active; the % refers to the signal ratio)
Summary of the method: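 Cells (CRE-bla HEK 293T, DMEM with 10% dialyzed FBS and 25 mM HEPES) are seeded and incubated 18 h. Compounds are added with NKH477 agonist at 0.25 uM final for 3 h, then FRET substrate for 2 h.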

[14] = target: Beta-2 adrenergic receptor (Homo sapiens) (UniProt P07550); assay: Adrenergic beta2 receptor (ADRB2) small molecule antagonists, cell-based qHTS assay (AID 1963592); further: series mostly up to about 92 µM; nearly all actives have a fitted effect of over 50% in size
Summary of the method: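 Assay format: CHO-ADRB2 cells, 18-20hr seeding at 37C/5% CO2, then compound plus 1nM isoproterenol agonist mix for 0.5hr RT. Homogeneous time-resolved fluorescence cAMP detection after 1hr, expressed as 665/615 nm ratio.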

[15] = target: D(2) dopamine receptor (Homo sapiens) (UniProt P14416); assay: Dopamine D2 receptor (DRD2) small molecule agonists, cell-based qHTS assay (AID 1963594); further: nearly all actives have a fitted effect of over 35% in size
Summary of the method: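 cAMP accumulation in DRD2-HEK293 cells measured by HTRF after 1 h detection; compounds added 10 min before NKH477 (200nM […]) forskolin-analogue stimulation, 30 min at room temperature, with Ro20-1724 present at 0.1 mM final.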

[16] = target: D(2) dopamine receptor (Homo sapiens) (UniProt P14416); assay: Dopamine D2 receptor (DRD2) small molecule antagonists, cell-based qHTS assay (AID 1963595; active means well fitted inhibition curve with a large enough effect in the signal ratio in the repeat runs, with a control signal flat; the % refers to the signal ratio)
Summary of the method: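 Antagonist mode in DRD2-HEK293 cells: after compound addition with 0.1 mM Ro20-1724, cells received quinpirole (12 nM) and NKH477 (200 nM) for 30 min at room temperature; HTRF cAMP read after 1 h detection.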

[17] = target: Beta-2 adrenergic receptor (Homo sapiens) (UniProt P07550); assay: Adrenergic beta2 receptor (ADRB2) small molecule agonists, cell-based qHTS assay (AID 1963593);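 further: CHO cells stably overexpressing human ADRB2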
Summary of the method: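 CHO cells stably over-expressing ADRB2 were plated overnight at 37C, then dosed with compounds plus a stimulation mix containing 100uM IBMX and 25uM Ro-20-1724 for 0.5hr at room temperature. cAMP was measured by HTRF competition, 1hr.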

[18] = p53 small molecule agonists, cell-based qHTS assay with human liver microsomes (AID 1963577)
Summary of the method: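 p53RE-bla reporter cells were pre-incubated 5 h at 37 C, then treated with compounds plus human liver microsomes (0.5 mg/mL final) and NADPH (0.5 mg/mL final) for 16 h at 37 C. Beta-lactamase activity was read by LiveBLAzer fluorescence after 2 h at room temperature.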

[19] = p53 small molecule agonists, cell-based qHTS assay with rat liver microsomes (AID 1963578)
Summary of the method: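 p53RE-bla cells were exposed to compounds together with rat liver microsomes (0.5 mg/mL final) and NADPH (0.5 mg/mL final) for 16 h at 37 C, then read by LiveBLAzer beta-lactamase fluorescence after 2 h at room temperature.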

[20] = p53 small molecule agonists, cell-based qHTS assay (AID 1963582; active means well fitted activation curve with a large enough effect in the signal ratio in the repeat runs, not every such curve was filed as active; the % refers to the signal ratio; further: potency means the concentration at half of the fitted maximal effect)
Summary of the method: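 Cells carrying a p53-responsive bla reporter are treated with test compounds for 16 h at 37 C; beta-lactamase activity is then detected with LiveBLAzer B/G FRET substrate after 2 h at room temperature.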

Chain of D(2) dopamine receptor (Homo sapiens) (P14416 whole entry, looked up): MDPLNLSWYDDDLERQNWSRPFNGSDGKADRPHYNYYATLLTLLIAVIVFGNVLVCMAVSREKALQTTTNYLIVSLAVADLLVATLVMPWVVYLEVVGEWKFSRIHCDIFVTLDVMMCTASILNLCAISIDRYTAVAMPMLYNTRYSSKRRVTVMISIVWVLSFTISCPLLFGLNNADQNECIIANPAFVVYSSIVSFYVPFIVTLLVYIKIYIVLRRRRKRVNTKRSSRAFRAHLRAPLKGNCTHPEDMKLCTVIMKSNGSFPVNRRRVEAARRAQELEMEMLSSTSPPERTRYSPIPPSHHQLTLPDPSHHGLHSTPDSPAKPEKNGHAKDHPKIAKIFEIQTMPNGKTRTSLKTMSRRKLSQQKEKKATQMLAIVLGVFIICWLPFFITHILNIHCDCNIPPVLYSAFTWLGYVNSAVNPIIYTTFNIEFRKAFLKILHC
Chain of KiSS-1 receptor (Homo sapiens) (Q969F8 whole entry, looked up): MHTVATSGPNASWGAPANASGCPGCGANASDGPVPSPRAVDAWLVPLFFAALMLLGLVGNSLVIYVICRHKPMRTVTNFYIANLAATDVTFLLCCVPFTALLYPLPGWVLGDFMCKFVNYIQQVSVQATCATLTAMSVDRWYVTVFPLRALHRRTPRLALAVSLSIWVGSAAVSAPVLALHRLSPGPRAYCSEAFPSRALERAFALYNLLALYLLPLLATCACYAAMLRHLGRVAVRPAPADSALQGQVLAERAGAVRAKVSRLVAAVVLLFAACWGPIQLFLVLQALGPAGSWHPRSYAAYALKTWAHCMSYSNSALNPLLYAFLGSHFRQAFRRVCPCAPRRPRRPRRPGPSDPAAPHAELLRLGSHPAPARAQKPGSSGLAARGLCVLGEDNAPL
Chain of Muscarinic acetylcholine receptor M1 (Homo sapiens) (P11229 whole entry, looked up): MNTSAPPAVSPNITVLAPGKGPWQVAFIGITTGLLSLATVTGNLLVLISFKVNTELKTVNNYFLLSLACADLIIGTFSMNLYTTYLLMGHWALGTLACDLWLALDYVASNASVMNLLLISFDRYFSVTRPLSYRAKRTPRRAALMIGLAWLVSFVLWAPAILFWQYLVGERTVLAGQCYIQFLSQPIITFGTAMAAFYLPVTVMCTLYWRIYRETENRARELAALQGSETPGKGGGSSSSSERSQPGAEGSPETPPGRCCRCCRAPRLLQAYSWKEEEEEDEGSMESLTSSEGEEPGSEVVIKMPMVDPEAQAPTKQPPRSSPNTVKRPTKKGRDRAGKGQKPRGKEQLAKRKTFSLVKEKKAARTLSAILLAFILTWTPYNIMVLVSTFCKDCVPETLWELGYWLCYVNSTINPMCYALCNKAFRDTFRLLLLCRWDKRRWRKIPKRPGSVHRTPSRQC
Chain of 5-hydroxytryptamine receptor 2A (Homo sapiens) (P28223 whole entry, looked up): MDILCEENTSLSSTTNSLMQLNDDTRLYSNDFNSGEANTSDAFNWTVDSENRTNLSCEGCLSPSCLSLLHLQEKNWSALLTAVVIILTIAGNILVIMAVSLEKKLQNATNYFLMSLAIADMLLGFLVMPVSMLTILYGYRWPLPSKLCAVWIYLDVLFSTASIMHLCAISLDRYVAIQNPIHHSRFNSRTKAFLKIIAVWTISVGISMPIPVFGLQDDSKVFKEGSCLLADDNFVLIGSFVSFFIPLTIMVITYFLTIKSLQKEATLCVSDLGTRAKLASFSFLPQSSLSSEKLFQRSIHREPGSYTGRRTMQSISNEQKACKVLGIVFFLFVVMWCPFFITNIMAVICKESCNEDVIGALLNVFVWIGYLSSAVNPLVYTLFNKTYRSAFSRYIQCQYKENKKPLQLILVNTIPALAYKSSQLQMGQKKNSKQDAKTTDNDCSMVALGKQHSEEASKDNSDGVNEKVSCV
Chain of Beta-2 adrenergic receptor (Homo sapiens) (P07550 whole entry, looked up): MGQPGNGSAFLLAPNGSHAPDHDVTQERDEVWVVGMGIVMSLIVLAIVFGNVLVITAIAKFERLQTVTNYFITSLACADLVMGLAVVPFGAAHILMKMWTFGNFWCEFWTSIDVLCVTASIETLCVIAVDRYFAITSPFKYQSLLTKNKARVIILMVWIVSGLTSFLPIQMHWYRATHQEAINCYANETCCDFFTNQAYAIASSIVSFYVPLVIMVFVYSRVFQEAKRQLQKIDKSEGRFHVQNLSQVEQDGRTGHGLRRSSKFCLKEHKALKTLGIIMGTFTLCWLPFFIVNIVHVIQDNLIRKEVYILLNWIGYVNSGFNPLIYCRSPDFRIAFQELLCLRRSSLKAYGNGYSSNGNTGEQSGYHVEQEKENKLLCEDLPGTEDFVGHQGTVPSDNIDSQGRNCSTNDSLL
Chain of Gonadotropin-releasing hormone receptor (Homo sapiens) (P30968 whole entry, looked up): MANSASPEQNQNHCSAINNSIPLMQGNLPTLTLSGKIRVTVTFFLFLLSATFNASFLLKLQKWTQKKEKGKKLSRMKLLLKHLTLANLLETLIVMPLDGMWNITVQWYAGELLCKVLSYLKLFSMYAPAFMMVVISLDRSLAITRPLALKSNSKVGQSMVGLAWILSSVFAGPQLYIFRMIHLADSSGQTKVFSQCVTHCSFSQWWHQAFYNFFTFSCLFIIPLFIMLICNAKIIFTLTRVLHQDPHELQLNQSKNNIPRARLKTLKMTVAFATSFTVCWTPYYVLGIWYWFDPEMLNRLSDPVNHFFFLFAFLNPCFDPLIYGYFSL

SMILES	Potency [1]	Potency [2]	Potency [3]	Potency [4]	Potency [5]	Potency [6]	Potency [7]	Potency [8]	Potency [9]	Potency [10]	Potency [11]	Potency [12]	Potency [13]	Potency [14]	Potency [15]	Potency [16]	Potency [17]	Potency [18]	Potency [19]	Potency [20]
CC(C)=CC1C(C(=O)OCc2coc(Cc3ccccc3)c2)C1(C)C (stereo unspecified)	61.2 µM (active) and 61.1 µM (active)	inactive	inactive	inactive	inactive	inactive	inactive	inactive	inactive	inactive	inactive	inactive	inactive	inactive	inactive	inactive				
CCCN(CCC)c1c([N+](=O)[O-])cc(S(C)(=O)=O)cc1[N+](=O)[O-]	inactive	inactive	inactive	inactive	inactive	inactive	inactive	inactive	inactive	10.6 µM (active)	inactive		inactive	inactive	inactive	inactive	inactive			
CC1=C(C(=O)Nc2ccccc2)S(=O)(=O)CCO1	10.9 µM (active)	inactive	inactive	inactive		inactive			inactive	inactive	inactive	inactive	inactive	inactive	inactive	inactive		inactive	inactive	28.9 µM (active)
CCC(C)(C)C(=O)OC1=C(c2ccc(Cl)cc2Cl)C(=O)OC12CCCCC2	9.69 µM (active)	inactive	inactive	inactive	inactive	inactive		inactive		inactive	inactive					inactive	inactive		inactive	inactive
Cc1cc(C)cc(OP(=O)(Oc2cc(C)cc(C)c2)Oc2cc(C)cc(C)c2)c1	inactive	inactive	inactive	inactive			inactive	inactive	inactive	inactive		inactive	inactive	inactive	inactive			inactive		inactive
CCc1nn(C)c(C(=O)NCc2ccc(C(C)(C)C)cc2)c1Cl	inactive	inactive	inactive	inactive				inactive	inactive	inactive	inactive			inactive			inactive	inactive	inactive	
C[C@H]1CCC[C@H](O)CCCCCc2cc(O)cc(O)c2C(=O)O1	inactive	inactive	inactive	inactive		inactive	inactive			inactive	inactive				inactive	inactive			inactive	inactive
COP(=O)(OC)OC(Br)C(Cl)(Cl)Br (stereo unspecified)	27.3 µM (active) and 54.5 µM (active)	inactive	inactive	inactive	inactive	inactive	inactive	inactive	inactive	inactive	inactive	inactive	inactive	inactive	inactive	inactive	inactive			
